In all, about 310,000 compounds went through this assay and about 11,000 (3.5%) were called active. Entries that show only a call come without a potency. About 8% were inconclusive and are not listed. This is one part of a sample in which actives are shown more often than they occur. Unmarked numbers belong to inactive results. The call rests on the fitted dose curve; in most records, active means well fitted inhibition curve with a large enough effect; inconclusive means small, poorly fitted or top-dose-only effect, or effect the other way; inactive means flat fitted curve, though single readings scatter.
assay: VP16 counterscreen qHTS for inhibitors of ROR gamma transcriptional activity; settings: Drosophila S2 Gal4-VP16 UAS-luciferase, luminescence, 20 h; series mostly up to 53.6 µM; further: nearly all actives have a fitted effect of over 50% in size
Text: NIH Molecular Libraries Probe Production Network [MLPCN]
NIH Chemical Genomics Center [NCGC]
Assay Provider: Dan Littman, New York University
The retinoic acid-related orphan receptor (ROR) gamma is a transcription factor that has a central role in the differentiation of Th17 cells, a subset of T helper cells that secrete the inflammatory cytokines IL-17, IL-17F, and IL-22. Th17 cells have been implicated in graft versus host disease, autoimmune disease and asthma. ROR gamma is induced in naive T helper cells in the presence of TGF-beta combined with IL-6, IL-21, or IL-23, and thereafter directs the expression of the Th17 lineage cytokines. To identify nonspecific inhibitors, a Drosophila Schneider cell line was stably transfected with two vectors: a gene expressing a fusion of the Gal4 DNA binding domain and VP16 transactivation domain under the control of the metallothionine promoter and a Photinus luciferase reporter regulated by the Gal4 binding site enhancer, UAS. […] Small molecule inhibitors that inhibit components common to the RORgt and VP16 assays, such as the Gal4 DNA binding domain or the UAS luciferase reporter, will be active in both assays and thus scored as nonspecific.
For screening, 600 cells in 4 uL/well were dispensed into white solid 1536-well plates (Grenier) using a solenoid-based dispenser. Following transfer of 23 nL compound or DMSO vehicle by a pin tool, the plates were incubated 1 hr at ambient temperature, and 1 uL/well copper sulfate (700 uM final concentration) was added. The plates were centrifuged 15 s at 1000 RPM and incubated 20 hr at ambient temperature. After addition of 1.5 uL Photinus luciferase detection reagent, the plates were incubated 10 min at ambient temperature and then read by a ViewLux (Perkin Elmer) to detect luminescence.
Potency means the concentration at half of the fitted maximal effect.

Structure (SMILES)	Potency	activity, negative = inhibition
COc1cc(/C=N/NC(=O)c2cccnc2)ccc1OC(=O)c1cccc(Br)c1	inactive	–
C/C(=N\NC(=O)c1ccccc1F)c1ccccn1	1.12 µM (active)	–
S=C(Nc1ccc(Br)cc1)NC1CCN(Cc2ccccc2)CC1	15.8 µM (active)	–
Cc1nc(Cl)cc(N/N=C/c2ccccc2)n1	inactive	–
O=C(Cc1cccs1)Nc1nnc(C2CC2)s1	inactive	–
CCOC(=O)N1CCN(C(=O)COc2ccc(Cl)cc2C)CC1	inactive	–
COc1ccc(NC(=O)Nc2cccc3cccnc23)cc1	inactive	–
COc1ccc(NC(=O)CCS(=O)(=O)c2cc3c(cc2Cl)NC(=O)CO3)cc1OC	inactive	–
O=c1onc(-c2c(F)cccc2F)n1-c1ccccc1Cl	inactive	–
C/C(=N\c1nc2ccccc2n1C)c1cc(Cl)ccc1O	inactive	–
COc1ccc(CNC(=O)C(=O)NCC2OCCN2C(=O)c2ccc(OC)cc2)cc1 (stereo unspecified)	inactive	–
O=C(COC(=O)c1cccs1)NCc1cccs1	inactive	–
CCOC(=O)N/N=C/c1cn(Cc2ccccc2Cl)c2ccccc12	inactive	–
O=C(O)COc1ccc(/C=N/O)cc1Br	inactive	–
CCc1nccn1CCC(=O)N1CCCC(N2CCN(c3ccccc3F)CC2)C1 (stereo unspecified)	inactive	–
Cc1nnc(N/N=C/c2cccs2)[nH]c1=O	inactive	–
COc1ccc(CNS(=O)(=O)c2cc(-c3cc(C)no3)ccc2C(C)C)cc1	inactive	–
CCN1C(=NCCc2cccnc2)N[C@@H](c2ccccc2)C(C(=O)OC)=C1C	inactive	–
Cc1ccnc(N2CCCC(C(=O)NC3CC3)C2)n1 (stereo unspecified)	inactive	–
CN(C)c1ccc(-n2cccc2/C=C2/SC(=Nc3ccc(F)cc3)NC2=O)cc1	inactive	–
O=S(=O)(c1cccc(-c2nnc3n2CCCCC3)c1)N1CCOCC1	inactive	–
CC1=CC(C)(C)Nc2ccc(OC(=O)CN3C(=O)C4CCCCC4C3=O)cc21 (stereo unspecified)	7.94 µM (active)	–

Structure (SMILES)	Potency	activity, negative = inhibition
CN1CN(C)c2ccc([N+](=O)[O-])c3cccc1c23	inactive	–
COc1cc2c(C(=O)O)c(C)n(C)c2c2ccccc12	inactive	–
CCc1nnc(NC(=O)c2ccc(S(=O)(=O)NC3CCCCC3)cc2)s1	–	0.424% [at 0.365 µM]
CC(Cc1cccs1)N(Cc1ccc(Cl)cc1)C(=O)c1ccncc1 (stereo unspecified)	inactive	–
S=c1[nH]nc(COc2ccccc2)n1-c1ccccc1	10 µM (active)	–
O=C(Nc1ccc(S(=O)(=O)Nc2ncccn2)cc1)C12CC3CC(CC(C3)C1)C2	inactive	–
O=C(NCCc1ccccc1)c1ccc(OCCOc2ccccc2)cc1	inactive	–
O=C(NC(=S)N1CCc2ccccc21)c1ccco1	3.16 µM (active)	–
C/C(=N\NC(=O)NC1CCCCC1)c1ccc(OC(F)F)cc1OC(F)F	inactive	–
CC(=O)/C(=N\Nc1ccc(Cl)cc1Cl)Sc1cccc2cccnc12	5.01 µM (active)	–
COc1cccc(NC(C)=[N+](C)CCNS(=O)(=O)c2ccc(Cl)cc2)c1	inactive	–
NC(=O)COC(=O)/C=C/c1ccc2ccccc2n1	inactive	–
CCS(=O)(=O)N1Cc2ccccc2CC1C(=O)Nc1ccc(OC)cc1OC (stereo unspecified)	inactive	–
COc1ccc(OC)c(NC(=O)c2ccc3c(c2)CCN3S(C)(=O)=O)c1	inactive	–
CC(=O)c1ccc(S(=O)(=O)N(C)CCCC(=O)N(C)Cc2ccccc2F)cc1	inactive	–
CN(C)CCCNC(=S)NCc1ccc(Cl)cc1	inactive	–
CCN(Cc1ccncc1)C(=O)c1cccc(S(=O)(=O)N2CCOCC2)c1	inactive	–
S=c1[nH]nc(-c2cccnc2)n1/N=C/C(Cl)=C\c1ccccc1	7.08 µM (active)	–
Cc1cc(C(=O)NC2CCCc3c2cnn3-c2cccc(C)c2C)c(C)o1 (stereo unspecified)	inactive	–
Cc1ccc(OS(=O)Nc2cccc3nccnc23)cc1 (stereo unspecified)	3.16 µM (active)	–
Cc1cc(-c2nnc(SCC(=O)Nc3ccc(S(N)(=O)=O)cc3)n2N)n[nH]1	inactive	–
Cc1cc(Cl)ccc1C(=O)C1CCCN(C(=O)c2nonc2C)C1 (stereo unspecified)	inactive	–

Structure (SMILES)	Potency	activity, negative = inhibition
NC(=O)c1oc2ccccc2c1NC(=O)Cc1ccccc1	inactive	–
CCOc1c(Br)cc(/C=C2\C(=O)N(CCC#N)N=C2C)cc1OC	11.2 µM (active)	–
COc1cccc(/C=C2\C=C(c3ccc(C)cc3)OC2=O)c1OC(C)=O	inactive	–
Cc1ccccc1OC/C(O)=C(\C#N)c1nc2ccccc2[nH]1	inactive	–
FC(F)(F)Oc1ccc(NC(=S)NCc2ccccc2)cc1	11.2 µM (active)	–
Cc1ccc(C(=O)CCC(=O)N(C)CC(=O)Nc2c(Cl)cccc2Cl)cc1	inactive	–
CCOC(=O)c1ccccc1NS(=O)(=O)c1c(C)nc2sccn2c1=O	inactive	–
COC(=O)C(C)Oc1ccc2c(c1)O/C(=C\c1cccc(Br)c1)C2=O (stereo unspecified)	inactive	–
CN(Cc1ccc(F)cc1Cl)S(=O)(=O)c1cccs1	inactive	–
O=c1c2cc([N+](=O)[O-])ccc2nc2n1CCC2	inactive	–
COc1ccc(Cn2c(=S)[nH]c3cc(C(=O)NCCCN4CCOCC4)ccc3c2=O)cc1	inactive	–
COc1ccc(-c2cc(C(F)(F)F)nc(SCC(=O)Nc3ccc4c(c3)OCO4)n2)cc1OC	inactive	–
CC1CN(C(=S)Nc2ccccc2F)CC(C)O1 (stereo unspecified)	inactive	–
O=C(c1cc(-c2ccc(Cl)cc2)on1)N1CCN(c2ccccc2)CC1	inactive	–
Cc1ccc(NC(=O)CSCC(=O)NC2CCCCC2)cc1	inactive	–
Cc1ccc(C)c(OCc2cc(C(=O)N3CCN(c4cnccn4)CC3)no2)c1	inactive	–
O=C(O)c1ccc(N/N=C/c2ccc3ncccc3c2)cc1	0.398 µM (active)	–
CNC(=O)C1CCN(S(=O)(=O)c2c(C)noc2/C=C/c2cccc(C)c2)CC1	inactive	–
O=C(Nc1cccc(Cl)c1Cl)c1ccccc1NC(=O)C1CC=CCC1C(=O)O (stereo unspecified)	inactive	–
COc1cc(/C=N/O)ccc1OCc1ccc([N+](=O)[O-])cc1	inactive	–
CN(C)S(=O)(=O)c1ccc(C(=O)NCCN=C2NS(=O)(=O)c3ccccc32)cc1	inactive	–
O=C(/C=C/c1ccc(Cl)cc1Cl)c1cccnc1	6.31 µM (active)	–

Structure (SMILES)	Potency	activity, negative = inhibition
Cc1nc2ccccc2c(C)c1C(=O)c1ccc(F)cc1	inactive	–
N#C/C(C(=O)N1CCOCC1)=C1/SC(Cc2ccc(F)cc2)C(=O)N1c1ccccc1 (stereo unspecified)	inactive	–
S=C1NC(c2ccccc2)=NCN1c1ccc(Br)cc1	20 µM (active)	–
CN(C)c1ccc(-c2nc(NCCN3CCOCC3)c3ccccc3n2)cc1	inactive	–
CCOc1ccccc1N=C1NC(=O)CS1	inactive	–
O=C1CCC(C(=O)N2CCCCO2)CN1Cc1cccc(C(F)(F)F)c1 (stereo unspecified)	inactive	–
COc1ccc(CS(=O)/C(Cl)=C(/Cl)C(=O)Nc2ccc(OC)nc2)cc1 (stereo unspecified)	3.98 µM (active)	–
N#Cc1cccc(NC(=O)COC(=O)c2ccccc2C(=O)c2ccc(Cl)c([N+](=O)[O-])c2)c1	7.08 µM (active)	–
CC(C)(c1ccccc1)c1ccc(OCCN2CCCC2)cc1	inactive	–
C/C(=N\NC(=O)c1cccnc1)c1ccc(-c2ccccc2)cc1	inactive	–
CCNC(=O)N1CCCC(C(=O)c2ccc(-c3ccccc3)cc2)C1 (stereo unspecified)	inactive	–
C[C@@H](NC(=O)OC(C)(C)C)c1nnc(S(=O)(=O)Cc2ccccc2)o1	4.47 µM (active)	–
CCc1ccc(Oc2coc3cc(O)ccc3c2=O)cc1	inactive	–
CCNC(=S)Nc1cccc(Cl)c1C	17.8 µM (active)	–
CCn1c(CC(=O)Nc2ccccc2)nnc1SCC(=O)N1CCOCC1	inactive	–
C=CCNC(=S)N/N=C/c1ccc(OCc2ccccc2)cc1	inactive	–
CC(=O)N1c2ccc(S(=O)(=O)N3CCC(C(=O)NCc4ccc(F)cc4)CC3)cc2CC1C (stereo unspecified)	inactive	–
CN(Cc1ccccc1)C(=O)CSc1nc2ccccc2[nH]1	inactive	–
COc1cc(NC(=O)C2=CC(c3ccc(C)cc3)=NS(=O)(=O)N2C)cc(OC)c1OC	inactive	–
O=C(CN1C(=O)COc2ccc(Cl)cc21)Nc1ccc(N2CCOCC2)cc1	inactive	–
CSc1sc(C(=O)NNC(=O)c2ccc(Cl)cc2)c2c1C=CCC2	inactive	–
CC(C)c1cc(C(=O)N/N=C/c2ccoc2)c(O)c(C(C)C)c1	3.16 µM (active)	–

Structure (SMILES)	Potency	activity, negative = inhibition
C/C(=N/NC(=S)Nc1ccccc1)c1ccc2c(c1)OCO2	4.47 µM (active)	–
Cc1ccccc1NC(=O)CSc1ccc2nnc(-c3ccccn3)n2n1	inactive	–
COCCNc1ccc(-c2n[nH]c(=O)c3ccccc23)cc1[N+](=O)[O-]	inactive	–
COc1cccc(CNC(=O)CCCC(=O)Nc2cccc([N+](=O)[O-])c2)c1	inactive	–
COc1ccc2oc(C(=O)NCc3ccco3)c(C)c2c1	inactive	–
COc1ccc(CNc2ncnc3ccccc23)cc1	7.08 µM (active)	–
CCOc1ccc(NC(=O)CCC(=O)N/N=C/c2ccc([N+](=O)[O-])s2)cc1	inactive	–
C/C(=N\NC(=O)Cc1ccc(F)cc1)c1ccc(F)cc1	inactive	–
Cc1csc(=Nc2ccccc2)n1CCO	inactive	–
Cn1cccc1/C=N/NC(=O)CNc1cccc2ccccc12	inactive	–
CC(=O)NCC(=O)NC1CCCc2c1cnn2-c1ccccc1F (stereo unspecified)	inactive	–
CCOc1cc(-c2noc(CCCC(=O)NC3CCCCC3)n2)ccc1OC	inactive	–
CCCNC(=O)CCc1c(C)nc2c(c(C)nn2-c2ccc(C)cc2)c1C	inactive	–
CC1(C)Cc2c(sc(NC(=O)C(=O)N3CCOCC3)c2C#N)CO1	inactive	–
COc1ccccc1N1CCN(C(=O)c2cc(=O)c3cc(C)cc(C)c3o2)CC1	inactive	–
COc1cc(/C=C(\C#N)c2nc3ccccc3[nH]2)ccc1O	inactive	–
O=C(NC(=S)N1CCN(Cc2ccccc2)CC1)c1ccccc1	3.55 µM (active)	–
CC1=C(C(N)=O)C(c2ccc3c(c2)OCO3)n2nc(-c3cccc(C)c3)nc2N1 (stereo unspecified)	20 µM (active)	–

Source: PubChem BioAssay AID2546 (National Center for Advancing Translational Sciences (NCATS), 2010)
